Experimental data from the supplement of paper PMC6555819.

Experiments:
Assay in all cases: PBM binding z-score (relative to random genomic background probes); higher = stronger binding; sequences stand for … in GC…GCGATTGACAGCGTAGAATGAAGG
[1] = tested on: PPARg:RXRa DBDmut IVT, anti-RXR (DBD mutation: RXRa K156A/R161A, NR concentration 270 nM, RXRa partner concentration 90 nM)
In short: (§1)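 Custom Agilent 4×180K protein-binding microarrays carried double-stranded probes, each with a 34-nt variable region. These regions held direct-repeat seeds, single-nucleotide variants, half-site ablations and random human genomic background sequences. Ligand-free nuclear receptor dimers were incubated on the arrays for 1 h, antibodies against each partner (one per run) detected binding, and scanned fluorescence was regression-normalized. Binding z-scores take the random background probes as reference.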

[2] = tested on: PPARg:RXRa IVT, anti-PPARg (NR concentration 270 nM, RXRa partner concentration 90 nM)
In short: as §1

[3] = tested on: PPARg DBDmut:RXRa IVT, anti-PPARg (DBD mutation: PPARg1 K132A/R137A, NR concentration 270 nM, RXRa partner concentration 90 nM)
In short: as §1

[4] = tested on: PPARg DBDmut IVT, anti-PPARg (DBD mutation: PPARg1 K132A/R137A, NR concentration 270 nM)
In short: as §1

[5] = tested on: PPARg homodimer (NR concentration 180 nM)
In short: as §1

[6] = tested on: PXR:RXRa (NR concentration 270 nM, RXRa partner concentration 90 nM)
In short: as §1

[7] = tested on: PXR homodimer (NR concentration 270 nM)
In short: as §1

[8] = tested on: RARa:RXR (NR concentration 270 nM, RXRa partner concentration 90 nM)
In short: as §1

[9] = tested on: RARa homodimer (NR concentration 270 nM)
In short: as §1

[10] = tested on: RARb:RXRa (NR concentration 270 nM, RXRa partner concentration 90 nM)
In short: as §1

Row | Sequence | PBM binding z-score [1] | PBM binding z-score [2] | PBM binding z-score [3] | PBM binding z-score [4] | PBM binding z-score [5] | PBM binding z-score [6] | PBM binding z-score [7] | PBM binding z-score [8] | PBM binding z-score [9] | PBM binding z-score [10]
1 | TCGAGTAGGTTAGGGGCATTAAGAATGGCGTCGA | 2.21 | 1.23 | -0.687 | -1.11 | 0.475 | 0.596 | 0.671 | 0.713 | -0.193 | 1.04
2 | CCTGCTACGTCATGGTCAGCTAATCTACAGTATG | 0.0597 | -0.592 | 0.222 | -0.835 | -0.235 | -0.16 | -0.428 | -0.116 | -0.328 | 0.259
3 | TTTGCTAGGTCAACGATGGTCAGCTAATCTGCTA | 4.45 | 5.11 | 0.599 | 0.434 | 0.874 | 1.46 | -0.501 | 2.15 | -0.298 | 4.13
4 | TAGCCTAGGTCATTCTGGGGCCAGTATAGAAAGC | 1.71 | 2.77 | 0.208 | 0.242 | 0.886 | 2.29 | -0.248 | 2.76 | -0.372 | 3.67
5 | CCTCTGAGGACAGAAGGTCAGAGCTGTCCGCTTT | 0.612 | 0.36 | -0.397 | -1.71 | 1.53 | 1.95 | -0.313 | 2.59 | -0.25 | 3.44
6 | CCTAGCAGGCCAGGGTAACTCAAGCATTTCGCTT | 0.216 | -0.0636 | -1.68 | -1.83 | -0.387 | -0.679 | -0.762 | -0.455 | -0.937 | -0.102
7 | CCTCGGAGGACAACAGGAGGTCAGAGTTGCCAGA | -0.0815 | 0.313 | -0.9 | -1.99 | 2.15 | 2.36 | 1.11 | 2.64 | 0.759 | 2.83
8 | TGAATGAGGTTATACGATCAGGGAACGTTGCAAA | 0.677 | 1.61 | 0.964 | 0.564 | 0.291 | 0.89 | -0.167 | 1.48 | 0.115 | 1.15
9 | AATACAGGGTCACTAGGCCTGAGTAGGTACGAAT | 2.96 | 4.76 | 1.25 | 1.34 | 2.04 | 2.85 | 0.251 | 3.86 | 0.431 | 4.06
10 | CCGACTGGCGCAAAGGTTACCATACTCAGTACGA | 0.771 | 2.5 | -1.09 | -0.747 | 0.747 | 1.7 | -0.233 | 2.04 | -0.0622 | 1.75
11 | GCTGCTAGGTCAGGTAGGTCAGCTAACGGGTACG | 3.3 | 3.37 | -0.274 | -0.592 | 1.34 | 1.65 | -0.0271 | 1.95 | -0.315 | 3.87
12 | TCTTGTAGACCAGCAGGTTAAGAAAGCTGGCCAA | 1.63 | 0.1 | -1.37 | -0.977 | -0.0673 | 0.0995 | -0.534 | 0.371 | -0.568 | 0.179
13 | CAAACTAGGGCACAGAGGTCAAAGTCCGTGCGTA | 7.7 | 7.94 | 4.77 | 2.72 | 4.24 | 6.12 | 8.42 | 6.5 | 1.61 | 4.41
14 | TAGCCTAGGTCGGATCGGGCCAGTATACGCTATA | -0.693 | -0.327 | -0.89 | -0.506 | -1.19 | -0.228 | -0.533 | 0.382 | -0.683 | 0.204
15 | CAAACTAGGTCAAGAGGTCTAAGTCCGCTTCCCG | 7.99 | 8.45 | 1.43 | 2.57 | 1.86 | 1.66 | -0.00755 | 2.65 | 0.497 | 4.1
16 | TTACCAAGGTGATCTGAGGTCGTTGATCCAACTC | 0.904 | 1.97 | 0.232 | -0.0515 | 1.46 | 5.06 | 1.41 | 2.02 | 0.209 | 1.55
17 | CAGCCTAGGTAAGGGCCAGTATAGGAGGAACGTT | -0.707 | -0.473 | 0.308 | -0.484 | 0.0729 | -0.698 | -0.364 | -0.562 | -0.726 | -0.0366
18 | CATACAGGGTCAGCTAGGCCAGCGTAGGGACGGC | 1.15 | 2.23 | 0.338 | 0.666 | 1.25 | 2.09 | 0.247 | 2.95 | 0.0243 | 4.03
19 | CCGAGTGGGGCATAAGGTTACCATAAGCCAGCCC | 2.28 | 2.81 | -1.47 | -1.33 | 0.587 | 0.569 | -0.243 | 1.27 | -0.802 | 1.35
20 | AGAACAAGGGCAATGAGTTGATAGCACGGGTGGC | 2.52 | 1.75 | 0.287 | -0.527 | 0.058 | 0.978 | 4.14 | 0.000148 | -0.325 | 2.2
21 | ATCTCTAGGGAACCAAGTTCAGTGAATGCCGAAC | 0.604 | 0.283 | 0.0886 | 0.863 | 0.45 | 1.24 | 1.73 | 0.461 | 0.0341 | 0.674
22 | TGAATGAGATTAAAGATCAGGGAACGTGGCGTCG | -0.695 | -0.415 | -1.12 | -0.126 | -0.076 | -0.42 | -0.498 | -0.467 | 0.0825 | -0.19
23 | TCTTGTAGATCAATAGAGTTTAAGAAAGTGCGCT | 1.58 | 0.625 | 0.851 | 0.852 | -0.192 | 2.24 | 0.847 | 0.263 | 0.0115 | 0.375
